Reference: the supplement of paper PMC6992640
± gives the standard deviation of the averaged measurements.

Tests used:
Test in all cases: cell viability (% of vehicle); higher = less cytotoxic
Conditions in all cases: 10 µM; 72 h
HCI01 = test system: HCI01 (cells of a triple-negative basal-like breast cancer xenograft)
HCI03 = test system: HCI03 (cells of an ER-positive luminal breast cancer xenograft)
HCI09 = test system: HCI09 (cells of a triple-negative luminal androgen receptor type breast cancer xenograft)
HCI11 = test system: HCI11 (cells of an ER-positive luminal breast cancer xenograft)
HCI13 = test system: HCI13 (cells of an ER-positive luminal breast cancer xenograft)
HCI16 = test system: HCI16 (cells of a triple-negative basal-like breast cancer xenograft)
UCD52 = test system: UCD52 (cells of a triple-negative basal-like breast cancer xenograft)
WHIM2 = test system: WHIM2 (cells of a triple-negative basal-like breast cancer xenograft)
WHIM30 = test system: WHIM30 (cells of a triple-negative basal-like breast cancer xenograft)
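Further: PDX cells carrying CMV promoter-driven luciferase, viability read as total photon flux per second by IVIS imaging following D-luciferin, vehicle control 0.1% DMSO.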

Row | Compound | cell viability (HCI01) | cell viability (HCI03) | cell viability (HCI09) | cell viability (HCI11) | cell viability (HCI13) | cell viability (HCI16) | cell viability (UCD52) | cell viability (WHIM2) | cell viability (WHIM30)
1 | O=C(CCCN1CC=C(n2c(=O)[nH]c3ccccc32)CC1)c1ccc(F)cc1 [Droperidol] | 108 ± 23 | 106 | 84.4 ± 9.8 | 97.5 | 113 ± 20 | 107 | 93.1 ± 5.3 | 96.6 ± 20 | 100 ± 2.3
2 | CCCC(CCC)C(=O)O [Valproic acid] | 102 ± 13 | 121 | 133 ± 28 | 103 | 143 ± 3.3 | 106 | 95.8 ± 6.9 | 95.6 ± 7.5 | 83.36 ± 0.16
3 | CC1(c2nc3c(C(N)=O)cccc3[nH]2)CCCN1 (stereo not drawn) [ABT-888 (Veliparib)] | 109 ± 7.5 | 120 | 108 ± 5.2 | 100 | 86.9 ± 14 | 91.1 | 94.2 ± 2 | 101 ± 14 | 121 ± 4.2
4 | CC1Cc2ccccc2N1NC(=O)c1ccc(Cl)c(S(N)(=O)=O)c1 (stereo not drawn) [Indapamide] | 98 ± 9.9 | 100 | 94.6 ± 4.7 | 88.8 | 110 ± 14 | 128 | 80.2 ± 1.6 | 107 ± 18 | 105 ± 3.4
5 | Cc1cccc(C)c1OCC(C)N.Cl (stereo not drawn) [Mexiletine HCl] | 127 ± 27 | 110 | 120 ± 46 | 123 | 122 ± 26 | 188 | 120 ± 7 | 129 ± 14 | 147 ± 1.7
6 | Cc1ncc([N+](=O)[O-])n1CC(C)O (stereo not drawn) [Secnidazole] | 57.6 ± 32 | 133 | 82.6 ± 1.1 | 89.3 | 103 ± 11 | 114 | 79.3 ± 1.8 | 92.4 ± 20 | 149 ± 20
7 | Cc1c(O)c(=O)ccn1C [Deferiprone] | 81 ± 3.5 | 102 | 83.6 ± 14 | 77.1 | 93 ± 5.8 | 102 | 85.8 ± 1.6 | 144 ± 12 | 89.2 ± 3.3
8 | CCC(CC)C(NC(C)=O)C1C(N=C(N)N)CC(C(=O)O)C1O (stereo not drawn) [Peramivir] | 112 ± 9.2 | 110 | 91.2 ± 18 | 98 | 102 ± 20 | 78.9 | 81.6 ± 14 | 97.5 ± 6.7 | 136 ± 24
9 | CCc1cc(C(C)=NOCc2ccc(C3CCCCC3)c(C(F)(F)F)c2)ccc1CN1CC(C(=O)O)C1 [BAF312 (Siponimod)] | 97.4 ± 10 | 124 | 44.2 ± 29 | 72.2 | 75.64 ± 0.57 | 115 | 93.7 ± 1.5 | 93.7 ± 17 | 111 ± 9.5
10 | C=CC(=O)N1CCCC(n2nc(-c3ccc(Oc4ccccc4)cc3)c3c(N)ncnc32)C1 (stereo not drawn) | 80.2 ± 24 | 69 | 56.2 ± 21 | 83.8 | 87.9 ± 8.6 | 55.6 | 76.7 ± 4.3 | 70.4 ± 7.2 | 103 ± 9.7
11 | CCCCOc1ccc(OCCCN2CCOCC2)cc1.Cl [Pramoxine HCl] | 137.9 ± 0.65 | 103 | 92.4 ± 8.4 | 112 | 83.5 ± 24 | 116 | 79.6 ± 6 | 166 ± 12 | 133 ± 23
12 | CC(C(=O)[O-])c1cccc(Oc2ccccc2)c1.CC(C(=O)[O-])c1cccc(Oc2ccccc2)c1.[Ca+2] (stereo not drawn) [Fenoprofen Calcium] | 112 ± 34 | 100 | 101 ± 7.6 | 94.3 | 121 ± 16 | 105 | 83 ± 3.5 | 98.7 ± 7.4 | 169 ± 11
13 | CC(COc1ccccc1)N(CCCl)Cc1ccccc1.Cl (stereo not drawn) [Phenoxybenzamine HCl] | 122 ± 3.3 | 131 | 133 ± 28 | 114 | 150 ± 8.9 | 195 | 104.7 ± 0.72 | 93.9 ± 10 | 191 ± 9.4
14 | O=C(O)CSCC(=O)NC1CCSC1=O (stereo not drawn) [Erdosteine] | 105 ± 12 | 125 | 108 ± 27 | 108 | 87.3 ± 5.8 | 134 | 94.1 ± 8.3 | 119 ± 33 | 177 ± 44
15 | CCCCCN(C)CCC(O)(P(=O)([O-])O)P(=O)(O)O.O.[Na+] [Ibandronate sodium] | 113 ± 30 | 93.2 | 107 ± 19 | 101 | 126 ± 20 | 138 | 115 ± 5.5 | 130 ± 14 | 128 ± 22
16 | Cn1c(=O)c2[nH]cnc2n(C)c1=O [Theophylline] | 98.1 ± 19 | 123 | 94 ± 22 | 66.9 | 92.4 ± 1.1 | 117 | 103 ± 5.6 | 86.5 ± 16 | 95.8 ± 16
17 | CCCNC(C)C(=O)Nc1ccccc1C.Cl (stereo not drawn) [Prilocaine hydrochloride] | 147 ± 18 | 117 | 112.29 ± 0.067 | 113 | 83.1 ± 5.5 | 122 | 102 ± 16 | 102 ± 6.2 | 135 ± 5
18 | CCC1C(O)C2C3CCC(C(C)CCC(=O)O)C3(C)CCC2C2(C)CCC(O)CC12 (stereo not drawn) [Obeticholic Acid] | 137 ± 53 | 149 | 77.56 ± 0.36 | 112 | 81.8 ± 14 | 145 | 98.9 ± 10 | 120 ± 1.9 | 151 ± 2.4
19 | CC(C)C(N)C(=O)OCCOCn1cnc2c(=O)nc(N)[nH]c21.Cl (stereo not drawn) [Valaciclovir HCl] | 71.5 ± 40 | 128 | 94.3 ± 3 | 88.8 | 94.7 ± 8.2 | 106 | 91.8 ± 12 | 102 ± 19 | 169 ± 13

Row | Compound | cell viability (HCI01) | cell viability (HCI03) | cell viability (HCI09) | cell viability (HCI11) | cell viability (HCI13) | cell viability (HCI16) | cell viability (UCD52) | cell viability (WHIM2) | cell viability (WHIM30)
20 | Cc1cccc(C)c1NC(=O)C1CCCCN1C.Cl (stereo not drawn) [Mepivacaine HCl] | 87.6 ± 1.4 | 89.2 | 97.91 ± 0.71 | 96.2 | 124 ± 2.2 | 118 | 70.4 ± 3.6 | 89.7 ± 14 | 166 ± 4.5
21 | O=C(Oc1ccccc1C(=O)O)c1ccccc1O [Sasapyrine] | 113 ± 14 | 109 | 108 ± 17 | 104 | 74.4 ± 6.4 | 122 | 90.2 ± 1.2 | 123 ± 24 | 142 ± 7.2
22 | CCc1ccc(CCOc2ccc(CC3SC(=O)NC3=O)cc2)nc1.Cl (stereo not drawn) [Pioglitazone HCl] | 119 ± 6.9 | 129 | 93.7 ± 19 | 125 | 126 ± 2 | 102 | 116 ± 11 | 116 ± 13 | 182 ± 40
23 | Nc1nc(=O)n(C2CSC(CO)O2)cc1F (stereo not drawn) [Emtricitabine] | 105 ± 9.3 | 153 | 104 ± 12 | 107 | 113 ± 11 | 94.6 | 79.81 ± 0.75 | 90 ± 8.8 | 98.1 ± 1.3
24 | CCCCCCCCCCCCCCCCO [1-Hexadecanol] | 108 ± 3.9 | 95.9 | 97.8 ± 12 | 95.2 | 107 ± 84 | 109 | 67.1 ± 5.9 | 94.2 ± 11 | 84.7 ± 8.4
25 | CC(C)NCC(O)COc1cccc2ccccc12.Cl (stereo not drawn) [Propranolol HCl] | 109.73 ± 0.067 | 104 | 100 ± 15 | 84.5 | 97.8 ± 24 | 96.6 | 83.3 ± 4.4 | 83.3 ± 16 | 108 ± 7.8
26 | CCNC1CC(N)C(OC2OC(CN)=CCC2N)C(O)C1OC1OCC(C)(O)C(NC)C1O.CCNC1CC(N)C(OC2OC(CN)=CCC2N)C(O)C1OC1OCC(C)(O)C(NC)C1O.O=S(=O)(O)O.O=S(=O)(O)O.O=S(=O)(O)O.O=S(=O)(O)O.O=S(=O)(O)O (stereo not drawn) [Netilmicin Sulfate] | 99.3 ± 34 | 125 | 125 ± 46 | 111 | 98.3 ± 2.5 | 138 | 120 ± 18 | 115.7 ± 1.1 | 138 ± 28
27 | NC(=O)c1ncn(C2OC(CO)C(O)C2O)c1O (stereo not drawn) [Mizoribine] | 82.4 ± 3.9 | 89.4 | 93.1 ± 30 | 88.8 | 90.05 ± 0.16 | 87.7 | 88.5 ± 5 | 97 ± 11 | 84.4 ± 3.9
28 | CCN(CC)CCOC(=O)C1(C2CCCCC2)CCCCC1.Cl [Dicyclomine HCl] | 126 ± 7.2 | 123 | 102 ± 11 | 99.7 | 90.1 ± 10 | 141 | 68.6 ± 1.9 | 104 ± 1.9 | 117 ± 2.5
29 | OCC1OC(Oc2ccc(O)cc2)C(O)C(O)C1O (stereo not drawn) [Arbutin] | 107 ± 28 | 127 | 100 ± 16 | 89.2 | 96.6 ± 4.9 | 131 | 103 ± 1.1 | 81.9 ± 9 | 84.3 ± 7.3
30 | Cn1cc[nH]c1=S [Methimazole] | 143 ± 11 | 119 | 130 ± 23 | 112 | 82 ± 21 | 126 | 100.1 ± 0.29 | 107 ± 2.4 | 139 ± 3.8
31 | CC(C)Cc1ccc(C(C)C(=O)O)cc1 (stereo not drawn) [Ibuprofen] | 124 ± 28 | 115 | 110 ± 24 | 104 | 133 ± 7.1 | 90.2 | 88.9 ± 4.3 | 102 ± 13 | 104 ± 4.4
32 | COc1ccc(C=Cc2cc(OC)c(OC)c(OC)c2)cc1OP(=O)([O-])[O-].[Na+].[Na+] [Fosbretabulin (Combretastatin A4 Phosphate (CA4P)) Disodium] | 185 ± 47 | 115 | 110 ± 35 | 115 | 41.7 ± 5.6 | 132 | 86 ± 16 | 111 ± 12 | 104 ± 5.7
33 | CCCCc1nc(Cl)c(CO)n1Cc1ccc(-c2ccccc2-c2nnn[n-]2)cc1.[K+] [Losartan Potassium (DuP 753)] | 126 ± 8.5 | 124 | 106 ± 8.5 | 79 | 82.7 ± 0.98 | 82.3 | 97.9 ± 7.8 | 87 ± 17 | 118 ± 2.1
34 | C=C1CCC(O)CC1=CC=C1CCCC2(C)C1CCC2C(C)C=CC(C)C(C)C (stereo not drawn) [Vitamin D2 (Ergocalciferol)] | 118 ± 26 | 101 | 61.9 ± 14 | 95.2 | 58.8 ± 16 | 77.9 | 65.5 ± 2.4 | 40.7 ± 13 | 89.1 ± 10
35 | COc1ccc2nc(S(=O)Cc3ncc(C)c(OC)c3C)[nH]c2c1 (stereo not drawn) [Omeprazole] | 127 ± 30 | 149 | 94.2 ± 5.6 | 102 | 94 ± 3.6 | 121 | 138 ± 16 | 99.8 ± 23 | 192 ± 5.1
36 | CCN(CCO)CCCC(C)Nc1ccnc2cc(Cl)ccc12.O=S(=O)(O)O (stereo not drawn) [Hydroxychloroquine Sulfate] | 71.8 ± 4.6 | 96.6 | 72.2 ± 1.6 | 81.8 | 84.4 ± 8.1 | 86.5 | 71.4 ± 3.8 | 70.8 ± 2.9 | 101.7 ± 0.69
37 | Cc1nnc(C(=O)NC(C)(C)c2nc(C(=O)NCc3ccc(F)cc3)c(O)c(=O)n2C)o1 [Raltegravir (MK-0518)] | 126 ± 2 | 134 | 97 ± 18 | 116 | 93.4 ± 11 | 118 | 119 ± 20 | 116 ± 15 | 136 ± 7.5
